Screening data deposited in PubChem by National Center for Advancing Translational Sciences (NCATS).
ELG1 DNA repair = qHTS screen for small molecules that inhibit ELG1-dependent DNA repair in human embryonic kidney (HEK293T) cells expressing luciferase-tagged ELG1 | HEK293T ELG1-luciferase reporter, luminescence, 16 h; DNA damage induced by 5-fluorouridine | Potency, µM (doses to about 46.1 µM), inactives show at the highest dose activity change, negative = inhibition, usual class: inhibitors | 330,000 compounds, 2.3% hits | AID 504467, 2011; note: potency is the fitted concentration of half-maximal effect; nearly all actives have a fitted effect of over 55% in size
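Luminescence from the luciferase reporter, measured 30 min after ONE-Glo reagent at room temperature, was the read-out. Beforehand, 2,000 cells per well were exposed for 16 hr at 37 °C to 5-fluorouridine together with compound or vehicle.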
Gal4-VP16 FLuc = VP16 counterscreen qHTS for inhibitors of ROR gamma transcriptional activity; Drosophila S2 Gal4-VP16 UAS-luciferase, luminescence, 20 h; Potency, µM (titrated, usually from 53.6 µM), inactives show at the highest dose activity, negative = inhibition, usual class: inhibitors; 310,000 compounds, 3.5% hits; AID 2546, 2010;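 note: Gal4-VP16 expression switched on by copper sulfate through the metallothionein promoter; potency is the fitted concentration of half-maximal effect; nearly all actives have a fitted effect of over 50% in size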
RORgamma inh = qHTS for inhibitors of ROR gamma transcriptional activity; Drosophila S2 Gal4-RORgamma UAS-luciferase reporter, 20 h; Potency, µM (series often up to 53.6 µM), without a hit: at the top dose activity change, negative = inhibition, usual class: inhibitors; 310,000 compounds, 5.4% hits; AID 2551, 2010; note: potency is the fitted concentration of half-maximal effect; nearly all actives have a fitted effect of over 60% in size
Target sequence (P51450 whole entry, looked up, the tested form may be a part): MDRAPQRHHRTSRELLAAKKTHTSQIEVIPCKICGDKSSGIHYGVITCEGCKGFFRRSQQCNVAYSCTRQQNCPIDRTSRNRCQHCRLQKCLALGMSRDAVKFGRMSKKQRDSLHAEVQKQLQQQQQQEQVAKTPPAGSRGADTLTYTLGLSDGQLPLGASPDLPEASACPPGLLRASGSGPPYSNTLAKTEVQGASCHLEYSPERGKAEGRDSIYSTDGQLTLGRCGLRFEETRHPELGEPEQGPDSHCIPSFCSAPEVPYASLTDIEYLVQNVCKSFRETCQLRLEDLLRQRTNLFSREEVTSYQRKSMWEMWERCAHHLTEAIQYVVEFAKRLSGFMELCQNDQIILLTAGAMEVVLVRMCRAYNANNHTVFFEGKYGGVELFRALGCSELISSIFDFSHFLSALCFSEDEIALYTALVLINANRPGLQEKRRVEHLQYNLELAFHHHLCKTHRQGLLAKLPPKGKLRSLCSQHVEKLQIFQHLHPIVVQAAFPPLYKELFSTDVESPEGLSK
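Luciferase reporter read in Schneider cells carrying Gal4-RORγ (mouse) and UAS-Photinus luciferase; cells given compound 1 h before 700 uM copper sulfate induction, then incubated 20 h at ambient temperature.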
TSHR antag = Antagonists of the Thyroid Stimulating Hormone Receptor: HTS campaign; activity change, negative = inhibition, % at 11.5 µM; 330,000 compounds, 0.2% hits; TSHR-expressing cells, TSH-stimulated cAMP HTRF, 2 h; hits give low values; Thyrotropin receptor (Homo sapiens), P16473;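 active = activity change below a set negative limit, meaning inhibition stronger than a set level, cut at about -70% in these data; inconclusive = activity change between two set negative limits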
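Freshly harvested TSHR cells receive pin-tooled compound, then EC80 TSH at 4nM final. After 2 hours at 37 deg C, antibody in lysis buffer and cAMP-d2 are added; 30 minutes at ambient temperature precede the HTRF read.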
FBPA coupling cs = qHTS Assay for Inhibitors of Fructose-1,6-bisphosphate Aldolase from Giardia Lamblia: Coupling assay counterscreen. coupling enzyme system counterscreen, AmpLite Red fluorescence. activity change, negative = inhibition, % at 58.2 µM, hits read low. 290,000 compounds, 0.67% hits. AID 2472, 2010; in the data active = activity change below about -30%
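Activity here indicates interference with the coupling reaction, not aldolase inhibition. Compounds at 57.5 uM final met coupling enzymes for 10 min at RT; substrate and AmpLite Red detection followed, with a 525/598 nm fluorescence read after 20 min.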
An asterisk follows results filed as active; ? = inconclusive; nt = no result shown; [ ] = dose if it differs, or a comment. Rows were chosen to be rich in hits. Some 8% of all compounds tested hit in one or more screens of this group. Unless noted, calls come from the whole dose curve; as a rule, active = well fitted curve in the direction sought with a large enough effect; inconclusive = small, poorly fitted or top-dose-only effect, or another doubt; inactive = no such curve, though single readings can be large; an effect the other way counts as inactive or inconclusive. % is set by controls: 0 for no effect and ±100 for the full control effect.

SMILES | ELG1 DNA repair | Gal4-VP16 FLuc | RORgamma inh | TSHR antag | FBPA coupling cs
CC(=O)Nc1ccc(N=Cc2c(O)c(C(=O)Nc3ccccc3)cc3ccccc23)cc1 | ? | -4% | 4% | -14 | -13
COC(=O)c1ccc(NC(=S)NCCc2cccc(C)c2)cc1 | 4% | 1.3µM* | 1.3µM* | 0 | 0
CCCCN(C(=O)/C=C/c1ccc(OC)cc1)C1CCS(=O)(=O)C1 (stereo not given) | 9% | nt | nt | nt | nt
S=c1[nH]nc(COc2ccc(Cl)cc2)n1Cc1ccco1 | -18% | ? | 3.2µM* | -11 | 0
CCc1cccc(NC(=O)CS(=O)Cc2nc(-c3ccc(C)cc3)oc2C)c1 (stereo not given) | ? | -4% | 11µM* | 4 | 6
O=C(NC(=S)Nc1ccccc1)c1csnn1 | ? | ? | 5.6µM* | 4 | 1
O=C(Oc1ccccc1)N1CCC2(CC1)CCN(c1ccccc1)CC2 | nt | -18% | 45% | nt | 2
COc1ccc(-c2cn3nc(SCC(=O)NC4CCCCC4)ccc3n2)cc1 | ? | 2% | -6% | 9 | 3
Cn1c(=S)c2[nH]c(SCCN3CCCC3)nc2n(C)c1=O | ? | ? | 1µM* | 18 | -24
COc1ccc(C)cc1NC(=O)C1CCCN(S(=O)(=O)c2cccnc2)C1 (stereo not given) | -1% | 8% | -2% | -17 | 0
CC(C)C[C@@H](CC(=O)N[C@@H](CCC(=O)O)CC(=O)O)NC(=O)[C@@H]1CNCC[C@H]1NC(=O)C[C@H](CCCN)NC(=O)C[C@H](Cc1c[nH]c2ccccc12)NC(=O)[C@@H]1CCCC[C@H]1N | nt | 6% | 3% | nt | -1
O=C(Nc1ccc(-c2nc3ccccc3o2)cc1)c1cc(-n2cnnc2)ccc1Cl | ? | ? | ? | -14 | 2
Cc1cccc(NC(=S)NCCSc2ccc(Cl)cc2)c1 | -24% | 7.1µM* | 3.2µM* | 11 | -1
COc1cc(/C=N/N=C(N)N)ccc1OCc1ccc(Cl)cc1 | ? | -27%[10 µM] | -105% | -8 | -1
Cc1cccc(NC(=S)NNC(=O)c2ccccc2Br)c1 | ? | ? | 0.89µM* | -4 | 4
C(=N\NC(=Nc1ccccc1)c1ccccn1)/c1ccccn1 | ? | 3.2µM* | 3.2µM* | 10 | 1
CCOc1ccc(S(=O)(=O)n2nc(C)cc2C)cc1 | -5% | 0% | 1% | -9 | -2
CC(=O)N1CC(O)CC1C(=O)O (stereo not given) | nt | -1% | -15% | nt | nt
NS(=O)(=O)c1ccc(CCNc2ncnc3sccc23)cc1 | ? | 4µM* | ? | -15 | 1
CCc1ccc2[nH]c(O)c(N=Nc3nc(-c4ccccc4)cs3)c2c1 | -9% | ? | 13µM* | 0 | -2
O=C(N/N=C/c1cccc(C(F)(F)F)c1)c1ccc(O)cc1 | 17% | ? | 1.1µM* | -4 | -3
Cc1nn2cc(-c3ccccc3)nc2s1 | ? | ? | 11µM* | -7 | 0
O=C(NC1(Cc2ccccc2)CCN(CCc2cccs2)C1=O)c1ccccc1 (stereo not given) | ? | nt | nt | -9 | nt
O=C(CCN1C(=O)/C(=C/c2cccs2)SC1=S)N1CCCCC1 | ? | ? | 11µM* | -31 | 0
CCn1c(CSc2nnc(-c3ccc4c(c3)OCO4)o2)nc2cc(S(=O)(=O)N(C)C)ccc21 | 15µM* | 2% | 22% | -8 | -5
O=C(c1ccccc1Cl)N1CCN(C(=O)C2CCCO2)CC1 (stereo not given) | 15% | nt | nt | 3 | nt
Cc1cc(C)cc(-n2c(C)cc(/C=N/NC(=O)c3cccc([N+](=O)[O-])c3C)c2C)c1 | ? | 4.5µM* | 2.8µM* | 15 | -11
CCCCC(=O)NC(=S)Nc1cc([N+](=O)[O-])ccc1OC | 3% | -25% | 10µM* | -19 | 0
CCc1nnc(SCC(=O)Nc2ccc3ccccc3c2)n1N | 0% | nt | nt | -12 | nt
